Results from PubChem BioAssay AID1463 (National Center for Advancing Translational Sciences (NCATS), 2008).
The campaign covered roughly 280,000 compounds. About 2,600 (0.93%) were called active. Not shown: some 8% with an inconclusive outcome. Calls come from the whole dose curve; as a rule, active = well fitted curve in the direction sought with a large enough effect; inconclusive = small, poorly fitted or top-dose-only effect; inactive = flat fitted curve, though single readings scatter. The sample as a whole holds a higher share of actives than the screen did.

experiment: Counterscreen qHTS for Inhibitors of Tau Fibril Formation, Fluorescence Polarization; conditions: tau K18 P301L Alexa594 fluorescence, heparin fibrillization; series mostly up to 57.7 µM; activity change, negative = decrease: at the top concentration; note: nearly all actives have a fitted effect of over 55% in size
Procedure, shortened: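 Human tau K18 P301L (15 uM unlabeled, 0.24 uM Alexa 594-labeled) in 100 mM sodium acetate pH 7 with 20 uM heparin, 6 hr at 37 C. ThT 30 uM added, 1 hr ambient; Alexa 594 FP and total fluorescence read at 555/632 nm.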
% is set by controls: 0 for no effect and ±100 for the full control effect; potency is the fitted concentration of half-maximal effect; tags give direction and shape of the fitted curve or compound fluorescence and quenching.

Compound	activity change, negative = decrease	Potency
NS(=O)(=O)c1ccc(NC(=S)NC(=O)c2cccc(Br)c2)cc1	-6.18% (inactive)	
N#C/C(=C/c1ccc(N2CCCCC2)o1)C(=O)NCCc1c[nH]c2ccccc12		15.8 µM [quencher] (active)
CCCN1CCN(CCCNC(=O)c2ccc3nc(Cc4ccccc4)oc3c2)CC1	-2.06% (inactive)	
Cc1ccc2nc(N3CCN(c4cccc(Cl)c4)CC3)c3nnnn3c2c1	-17.8% (inactive)	
Cc1cc(Nc2ccccc2)n(CCC#N)n1	4.45% (inactive)	
CC(=O)Nc1cccc(/C(C)=N/NC(=O)c2ccccc2Cl)c1	-8.65% (inactive)	
COc1ccc(CCNC(=O)c2ccc(-n3c(C)cc4c3CCCC4)cc2)cc1OC	-19% (inactive)	
CCOc1ccccc1NC(=O)CN1CCCN(Cc2cccc(Cl)c2)S1(=O)=O	-16.6% (inactive)	
CCOc1ccc(OCC)c(NC(=O)c2c(C)nn(-c3ccccc3)c2-n2cccc2)c1	-22.7% (inactive)	
COc1ccc(/C=N/NC(=O)c2ccncc2)cc1CN1CCCc2ccccc21		14.1 µM [quencher] (active)
Nc1ccc(N=Nc2ccccc2Cl)c(N)n1		15.8 µM [quencher] (active)
CCOC(=O)C1CCCN(C(=O)c2ccc(-n3ccc4ccccc43)s2)C1 (stereo unspecified)	-5.78% (inactive)	
CC(NC(=O)c1cc(Sc2ccc(F)cc2F)nc2ccccc12)c1ccccc1 (stereo unspecified)	-10.4% (inactive)	
CN1CCN(C2(CNC(=O)COc3ccc(C(C)(C)C)cc3)CCCCC2)CC1	-8.9% (inactive)	
CN(C)c1cc2c(Nc3ccc4c(cnn4Cc4ccccc4)c3)ncnc2cn1		7.08 µM [quencher] (active)
CCN(CC)c1ccc2c(Nc3ccccc3)c(C=O)c(=O)oc2c1	-7.21% (inactive)	
CCOc1ccc(-c2nc(N)ncc2-c2ccccc2OC)c(O)c1	-28.8% (inactive)	
COc1ccc(C)cc1NC(=O)CCc1c(C)nn(-c2ccc(N3CCOCC3)nn2)c1C	4.93% (inactive)	
Cc1cc(C)c2oc(-c3cccc(NC(=O)c4cccc(F)c4)c3C)nc2c1	-18.7% (inactive)	
Cc1cc(C)cc(-n2ccnc2SCC(=O)Nc2nc3ccccc3s2)c1	-11.2% (inactive)	
COc1ccc(-c2cn3nc(N4CCC(C(=O)Nc5cccc(C)c5C)CC4)sc3n2)cc1	-15.3% (inactive)	
Cc1ccc(C(=O)Nc2c(C(=O)NC(C)(C)C)oc3ccccc23)cc1	-21.4% (inactive)	
CCCCNC(=O)CCNC(=O)c1ccc(C(C)(C)C)cc1	-8.92% (inactive)	
COc1ccc2[nH]cc(CCNc3nc(-c4cccc(NS(C)(=O)=O)c4)nc4ccccc34)c2c1		28.2 µM [quencher] (active)
Cc1cccc(Cn2c(CN3CCC(C(=O)NCc4ccccc4Cl)CC3)cc3ccccc32)c1	-1.33% (inactive)	
COc1cccc(NC(=O)Nc2ccc3c(c2)N(C)C(=O)c2ccccc2S3)c1	-4.99% (inactive)	

Compound	activity change, negative = decrease	Potency
CCOc1ccc(N(Cc2ccccc2)C(=O)c2nc(S(C)(=O)=O)ncc2Cl)cc1	-10.3% (inactive)	
COc1ccc(N2CCN(S(=O)(=O)c3ccc(-c4coc(C)n4)cc3)CC2)cc1	-25.9% (inactive)	
COc1ccc2[nH]c3c(c2c1)CCN(C(=O)CCC1CCCC1)C3c1ccc(F)cc1 (stereo unspecified)	-21.7% (inactive)	
COc1ccc(OC)c(CCNC(=O)CCCn2c(=O)c3cccn3c3cccnc32)c1	-11.3% (inactive)	
Cc1cccc(NC(=S)NCc2ccc3[nH]c4c(c3c2)CCCC4)c1		14.1 µM [quencher] (active)
Cc1ccc(C)c(N2CCN(C(=O)Cn3ncc4c(=O)oc5ccc(C)cc5c43)CC2)c1	-10.9% (inactive)	
COc1ccc(NC(=O)CSc2nccn2C2CCCC2)cc1OC	-6.75% (inactive)	
COc1ccc(-c2csc(NC(=O)COC(=O)c3ccc(Br)o3)n2)cc1	-17.9% (inactive)	
CCc1c(C)nc2c(-c3ccccc3)c(C)nn2c1Nc1ccc(NC(C)=O)cc1		17.8 µM [quencher] (active)
CC(C)(C)OC(=O)N1CCC(c2c(C(=O)N3CCN(c4cccc(Cl)c4)CC3)cnn2-c2cccc(Cl)c2)CC1	-9.84% (inactive)	
Cc1nc2ccn(Cc3cccnc3)c(=O)c2cc1C(=O)N1CCN(c2ccccc2F)CC1	-0.563% (inactive)	
CCOC(=O)Cc1csc(NC(=O)Nc2ccccc2)n1	-12.3% (inactive)	
CCCC(=O)Nc1nc2ccc(NC(=O)c3c(F)c(F)c(OC)c(F)c3F)cc2s1	-26.7% (inactive)	
CCN(c1ccc(Cl)cc1)S(=O)(=O)c1nnc(NC(=O)c2ccco2)s1	-2.62% (inactive)	
Cc1nc(N2CCC(C)CC2)c2c(C)c(C(=O)Nc3cc(F)ccc3C)sc2n1	-5.83% (inactive)	
CCCc1cc(-c2nc(-c3ccc(C)cc3)cs2)ccn1	-4.64% (inactive)	
Cc1ccc(C)c2sc(NC(=O)c3ccc(S(=O)(=O)N4CCCC4)cc3)nc12	-21.1% (inactive)	
COc1ccccc1CSc1nc2ccccc2[nH]1	-13.5% (inactive)	
Cc1cc(O)ccc1-c1cnc2ccccc2n1	-23.3% (inactive)	
CCc1ccc(CN(Cc2ccco2)C(=O)COc2ccc(Cl)c(C)c2)cc1	-6.86% (inactive)	
CCCN(C(=O)Cn1ncc2c([nH]c3ccc(C)cc32)c1=O)c1ccccc1C	-19.4% (inactive)	
CCOc1ccc(N(C)S(=O)(=O)c2cc(-c3cnc(C)o3)ccc2OC)cc1	-16.6% (inactive)	
Cc1ccc(-c2csc(-c3cc(C)on3)n2)cc1	-7.55% (inactive)	
COc1cc(OC)c(OC)cc1/C=C/c1nc2cc3ccccc3cc2c(=O)n1-c1ccc(F)c(Cl)c1	-17.3% (inactive)	
O=C(Cn1cc(/C=N/NC(=O)c2cccc(C(F)(F)F)c2)c2ccccc21)Nc1ccc(F)cc1		8.91 µM [quencher] (active)
Cc1ccc(C2c3[nH]c4ccccc4c3CCN2C(=O)c2cccc(C)c2)cc1 (stereo unspecified)	-15.6% (inactive)	

Compound	activity change, negative = decrease	Potency
COc1cccc(Nc2nc3ccccc3c3nncn23)c1	-28.2% (inactive)	
Cc1cc(C)cc(Nc2ncnc3onc(-c4ccc(F)cc4)c23)c1	-27.8% (inactive)	
COc1ccc(CCNC(=O)C(=O)NCC(c2ccco2)S(=O)(=O)c2cccs2)cc1OC (stereo unspecified)	-16.5% (inactive)	
O=C(N/N=C/c1ccccn1)c1cccnc1	-19.2% (inactive)	
COc1ccc(OC)c(CNC(=O)c2c3c(nc4ccccc24)C(=O)N(C2CCCCC2)C3)c1	5.73% (inactive)	
CC(C)c1ccc(S(=O)(=O)Nc2ccc(O)c(Sc3nc4ccccc4s3)c2)cc1		14.1 µM [quencher] (active)
Cc1nc(NC(=O)CN(C)S(=O)(=O)c2ccc(Cl)cc2)sc1C	-18% (inactive)	
CCOc1ccccc1CNC(=O)c1cnc2c(-c3ccc(OCC)c(OCC)c3)c(C)nn2c1C	-23.8% (inactive)	
Cc1cc(C)c(/C=C/c2onc(C)c2S(=O)(=O)N2CCC(C(=O)Nc3ccc(Cl)cc3C)CC2)c(C)c1	-5.75% (inactive)	
O=C(O)CCC(=O)NCc1ccc2[nH]c3c(c2c1)CCCC3	-1.4% (inactive)	
COc1cccc(C(=O)Nc2nc3ccc(S(C)(=O)=O)cc3s2)c1	-24.7% (inactive)	
CC1=C(C(=O)OCC(C)C)C(c2ccc(OCc3ccccc3)cc2)N2C(=O)CCSC2=N1 (stereo unspecified)	-27.6% (inactive)	
CC(C)=CCc1c(O)c(CC=C(C)C)c2occ(-c3ccc(O)cc3)c(=O)c2c1O		15.8 µM [quencher] (active)
C=C(C)COc1ccc(-c2n[nH]c(C)c2-c2ccccc2)c(O)c1		15.8 µM [quencher] (active)
CN(C)CCCNC(=O)c1ccc2[nH]c3ccccc3c2c1	0.618% (inactive)	
COc1ccc(/C=C/C(=O)Nc2ccc3c(c2)OCCO3)cc1OC	-28.9% (inactive)	
Cc1cccc(C2CC(=O)Oc3c2c(=O)n(C)c2ccccc32)c1 (stereo unspecified)	-11.1% (inactive)	
Oc1ccc(/C=N/Nc2nc(-c3ccccc3F)nc3ccccc23)c(O)c1		5.01 µM [quencher] (active)
O=C(Nc1ccc(-c2csc(Nc3cccc(C(F)(F)F)c3)n2)cc1)c1cccc(C(F)(F)F)c1		5.01 µM [quencher] (active)
CC1(C)CN=C(N2CCN(c3ncnc4sc5c(c34)CCCC5)CC2)S1	2.38% (inactive)	
CCOC(=O)c1cccc(NC(=O)Cn2cnc3nc4c(cc3c2=O)CCCC4)c1	-12.6% (inactive)	
CCCCCCC(=O)Nc1nc(C)c(-c2csc(Nc3cccc(OC)c3)n2)s1		8.91 µM [quencher] (active)
COc1ccc(NC(=O)NC(C)c2c(-n3cccc3)sc(C)c2C)cc1OC (stereo unspecified)		15.8 µM [quencher] (active)
Cc1ccc(CN2CCc3nc(N4CCN(C)CC4)ncc3C2)cc1	-1.13% (inactive)	
CN(C)c1cccc(C(=O)Nc2nc3ccc(S(=O)(=O)NC(C)(C)C)cc3s2)c1	-26.9% (inactive)	
COc1cc(NS(=O)(=O)c2cccs2)cc(OC)c1	-14.8% (inactive)	

Compound	activity change, negative = decrease	Potency
CCOc1cc(CNC(=O)c2sc3ncnc(N(C)C4CCCCC4)c3c2C)ccc1OC	-2.89% (inactive)	
CC(=O)N1CCc2cc(S(=O)(=O)NC(Cc3ccccc3)C(=O)NCc3ccc(C)cc3)ccc21 (stereo unspecified)	-9.61% (inactive)	
O=C(Nc1ccc2oc(-c3ccc4ccccc4c3)nc2c1)c1cccs1	-27.6% (inactive)	
CC1CCN(S(=O)(=O)c2ccc3c(c2)N(CC(=O)NCCc2ccccc2)C(=O)CO3)CC1	-19.9% (inactive)	
Fc1ccc(C(Nc2ccc(Cl)c(C(F)(F)F)c2)c2nnc(-c3ccccc3)o2)cc1 (stereo unspecified)	-22.3% (inactive)	
Cn1c(=O)c2c(nc(SCC(=O)Nc3ccc(F)cc3)n2Cc2ccccc2)n(C)c1=O	-23.1% (inactive)	
CCc1ccc(NC(=O)c2sc3nc4c(cc3c2N)CN(CC)CC4)cc1		20 µM [quencher] (active)
O=C(N/N=C/c1sc(N2CCCCC2)nc1-c1cccs1)c1cccnc1		15.8 µM [quencher] (active)
Cc1ccccc1C(=O)Nc1nnc(S(=O)(=O)N(C)c2ccc(Cl)cc2)s1	-20% (inactive)	
COc1ccccc1Oc1nc(-c2cccnc2)nc2ccccc12	-19.1% (inactive)	
COc1cccc(/C=N/Nc2cc(C)nc(-c3ccccc3O)n2)c1O		8.91 µM [quencher] (active)
CC(C)(C)c1ccc(C(=O)NCC(c2ccc(Cl)cc2)N2CCOCC2)cc1 (stereo unspecified)	-15% (inactive)	
CNC(=O)c1ccc2nc(NC(C)=O)sc2c1	-4.01% (inactive)	
CN(CC(=O)Nc1cccc(F)c1)CC(=O)Nc1cccc([N+](=O)[O-])c1	-23.4% (inactive)	
COc1cccc(/C=N/NC(=O)c2[nH]nc3c2CCc2ccccc2-3)c1O	-12.7% (inactive)	
COc1ccccc1Nc1ncnc2c1oc1ccccc12	-17.5% (inactive)	
CCOc1ccc2nc(Nc3nc4ccc(NC(C)=O)cc4s3)sc2c1		15.8 µM [quencher] (active)
COc1ccc(C2Sc3ccccc3NC3=C2C(=O)c2ccccc23)c(OC)c1OC (stereo unspecified)		6.31 µM [quencher] (active)
Cc1ccc2c(=O)c(C(=O)c3ccc(Cl)cc3)cn(CC(=O)NC3CCCCC3)c2n1	-5.5% (inactive)	
CCOc1ccc(CNC(=O)Cn2cc3c(n2)-c2c(oc(C(=O)N4CCCC4)c2C)CC3)cc1	-13.1% (inactive)	
S=C(NCCc1ccccc1)N1CCCCC1	-5.45% (inactive)	
Cc1ccc(NC(=O)Nc2sc3nc4n(c(=O)c3c2C)CCC(C)CC4)c(Cl)c1 (stereo unspecified)		7.08 µM [quencher] (active)
CCOc1ccccc1C(=O)NCc1ccc2c(c1)CCN2C(=O)c1ccc(F)cc1	-12.3% (inactive)	
